Pf growth 48h – Primary qHTS for delayed death inhibitors of the malarial parasite plastid, 48 hour incubation; P. falciparum luciferase growth in erythrocytes, 48 h; Potency, µM (top dose mostly 28.7 µM), actives largely listed as inhibitors; 310,000 tested, 5.9% active; AID 504832, 2011
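Firefly luciferase activity from engineered P. falciparum reports growth; inhibitors lower the luminescent signal. Cultures contained 2% hematocrit erythrocytes at 0.1% final parasitemia.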
RE007 growth inh – qHTS Assay for Inhibitors of the HIV-1 protein Vpr; S. pombe RE007 Vpr strain, BacTiter-Glo ATP luminescence, 24 h; 360,000 tested, 0.21% active; Potency, µM (top dose mostly 92.2 µM), hits mostly inhibitors; active means well fitted falling curve with a large enough effect; inconclusive means small, poorly fitted or top-dose-only effect; inactive means no such curve, though single readings can be large or run the other way; further: nearly all actives have a fitted effect of over 50% in size
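Fission yeast RE007 carrying one integrated HIV-1 vpr copy, seeded at OD 0.01 in PMG+AL medium with 23 nL pinned compound. Grown 24 h at 30 degrees; viability read by BacTiter-Glo luminescence after 5 min.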
SARS PLpro yeast – qHTS of Yeast-based Assay for SARS-CoV PLP; 330,000 tested, 0.19% active; Potency, µM (top dose mostly 32.9 µM), most hits filed as activators; S. cerevisiae expressing SARS-CoV PLpro, growth rescue; calls by dose curve; further: nearly all actives have a fitted effect of over 55% in size
NS1 inh – qHTS Assay for Inhibitors of Influenza NS1 Protein Function. Potency, µM (series often up to 46.1 µM). 270,000 tested, 0.4% active. AID 2326, 2010; calls by dose curve; further: actives are rising curves; nearly all actives have a fitted effect of over 50% in size
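In this qHTS, NS1 from influenza A is expressed in budding yeast, where it slows growth. Cells are switched from glucose to 2% galactose medium (pH 6.0, -URA), treated with compound, and growth recovery is read at OD600.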
Pf growth 96h – Primary qHTS for delayed death inhibitors of the malarial parasite plastid, 96 hour incubation. P. falciparum luciferase reporter growth, 96 h. Potency, µM (series often up to 28.7 µM), most hits filed as inhibitors. 320,000 tested, 6.9% active
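Two-generation exposure (96 h) targets delayed-death phenotype. Reporter parasites carrying integrated firefly luciferase, in red cells at 2% hematocrit and 0.05% parasitemia final, kept at 37 C, 5% CO2; luminescence loss indicates inhibition.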
Numbers stand for hits; - = inactive; ? = inconclusive; . = no result shown; [ ] = remark or other dose. A selection: hits, their analogues and other compounds. The true share with any hit is near 9.5%. Unless noted, the call rests on the fitted dose curve; in most records, active means well fitted inhibition curve with a large enough effect; inconclusive means small, poorly fitted or top-dose-only effect, or another doubt; inactive means no such curve, though single readings can be large or run the other way.

SMILES	Pf growth 48h	RE007 growth inh	SARS PLpro yeast	NS1 inh	Pf growth 96h
O=C(NC(NC(=S)Nc1ccccc1)C(Cl)(Cl)Cl)c1cccc(Cl)c1 (stereo unspecified)	?	-	-	-	13.1µM
CC1CC(C)CN(CCCNC(=O)C2CCC(=O)N2C2CCCC2)C1 (stereo unspecified)	-	-	-	-	10.4µM
Cc1ccc(NC(=O)c2ccncc2)cc1S(=O)(=O)N(C)C	-	-	-	-	-
CC(OC(=O)C1CCN(S(=O)(=O)c2ccc(C(C)(C)C)cc2)CC1)C(=O)N(C)C1CCCCC1 (stereo unspecified)	.	-	.	.	.
COc1ccc(C(=O)N/N=C(\C)c2ccccn2)cc1OC	?	?	-	-	-
O=C(NCc1ccccn1)C(C(=O)c1ccc(F)cc1)n1ccccc1=O (stereo unspecified)	-	-	-	-	13µM
CCc1ccc(N/C(SCc2ccccc2C)=C(/C#N)C(=O)NCc2ccco2)cc1	13.1µM	-	-	-	-
CC(=O)Nc1cccc(C(=O)OCC(=O)Nc2ccc(Cl)cn2)c1	-	-	-	.	-
CC(=O)Nc1ccc(NC(=O)C(C)Sc2n[nH]c(=O)n2Cc2ccccc2)cc1 (stereo unspecified)	-	-	-	-	-
C/C(=N/NC(=O)c1ccncc1)c1cc2ccc(O)cc2oc1=O	-	-	?	-	?
CC1(Oc2ccc(-n3ccnc3)cc2)CCN(Cc2cccn2-c2nccs2)C1 (stereo unspecified)	.	-	.	.	.
CCN(CC(=O)Nc1c(C(=O)OC)[nH]c2ccc(Cl)cc12)c1ccc2c(c1)OCO2	13µM	-	-	-	?
COc1ccc(N(CC(=O)Nc2cc(C)ccc2C)S(=O)(=O)c2ccccc2[N+](=O)[O-])c(OC)c1	2.9µM	-	-	-	-
O=C(Nc1ncccc1O)c1ccc(Cl)c(S(=O)(=O)N2CCCC2)c1	.	-	.	.	.
O=C(Nc1ccccc1Cl)c1ccc2c(=O)n3c(nc2c1)CCC3	-	-	-	.	-
C=CCOC(=O)C1=C(C)NC(=S)C(C#N)(CC=C)C1c1ccccc1Cl (stereo unspecified)	1.5µM	-	-	-	1.5µM
CCOC(=O)c1nn(-c2ccc(OCC)cc2)c2nc(-c3cccc(OC)c3)c(C#N)c(=O)n12	-	-	-	-	?
CCN1CCN(c2ccc(NC(=O)c3ccc4c(c3)[nH]c(=O)n4Cc3ccc(OC)cc3)cc2)CC1	?	-	-	-	10µM
Cc1cc(C)c(S(=O)(=O)N2CCN(S(=O)(=O)N3CCOCC3)CC2)c(C)c1	-	-	-	-	2.3µM
O=C1c2cccc3cc([N+](=O)[O-])cc(c23)C(=O)N1CCN1CCCC1	9.3µM	-	-	-	?
COC(=O)C1=CN(Cc2cccs2)C=C(C(=O)OC)C1c1ccc(OC)cc1OC	?	-	-	-	-
CCN(CC)C(=O)C1=C(C)N(Cc2ccccc2)C(=O)C(CC(=O)NCC2CCCCC2)C1 (stereo unspecified)	.	-	.	.	.
COc1ccc(CC(=O)Nc2cc(S(=O)(=O)N3CCCC3)ccc2Cl)c(OC)c1	?	-	-	.	14.7µM
c1ccc(OCCOCCOc2ccccc2)cc1	.	-	.	.	.
Cc1ccc(OCC(=O)N2N=C(c3ccncc3)CC2(O)C(F)(F)F)cc1C (stereo unspecified)	?	-	-	-	-
SMILES	Pf growth 48h	RE007 growth inh	SARS PLpro yeast	NS1 inh	Pf growth 96h
COc1cccc(NC(=O)Cn2c(=O)c3c(ncn3Cc3ccccc3)n(Cc3ccccc3)c2=O)c1	.	-	-	-	0.83µM
COCC(=O)N(c1c(C)cccc1C)C(C)C(=O)OC (stereo unspecified)	-	.	.	.	-
CCOC(=O)C1=C(C)N=c2s/c(=C/c3ccc(OCC(=O)O)cc3)c(=O)n2C1c1ccc(OC)cc1OC (stereo unspecified)	0.47µM	-	-	-	1.2µM
COc1ccccc1C(c1nnnn1C1CCCC1)N1CCN2CCCC2C1 (stereo unspecified)	13µM	-	-	-	-
CN1CCC[C@@H]1c1cccnc1.O=C(O)c1ccccc1O.O=C([OH2+])c1ccccc1O.O=C([OH2+])c1ccccc1O.O=C([OH2+])c1ccccc1O.[Cu]	.	.	.	-	.
COc1ccc(-c2n(Cc3ccccc3)c3ccccc3[n+]2Cc2ccccc2)cc1	0.37µM	-	-	-	?
CC(=O)Cc1nnn(-c2cc(C)on2)n1	-	.	-	-	-
COCCNC(=O)C(c1ccc(C)cc1)N(C(=O)CCC(=O)Nc1ccccn1)c1ccc(C)cc1 (stereo unspecified)	-	-	-	-	-
COCCn1cnc2c(c1=O)c1nc3ccccc3nc1n2/N=C/c1ccc(OC)c(OC)c1	1.65µM	-	-	-	2.62µM
COc1ccc(C(=O)Nn2c(SCC(=O)c3ccccc3)nc3ccccc3c2=O)cc1	-	-	-	-	-
O=[N+]([O-])c1cccc(/C=N/N=C\c2ccccc2)c1	-	-	-	-	13.1µM
Cc1ccc2nc(/C(C#N)=N/O)[nH]c2c1	?	-	-	-	13.1µM
c1ccc(CN2CCN(c3ncnc4c3[nH]c3ccccc34)CC2)cc1	0.928µM	-	-	-	-

Bioassay records from PubChem.
